Molecules are shown by their SMILES. Among all 1,200 compounds or so, about 290 (24%) were called active. Not shown: some 9% with an inconclusive outcome. No rule for the calls is given here. Not all results are given here. Entries with a potency or affinity are not part of this list.

A short description of the assay: cytotoxicity in EBV lymphoblastoid cells, dose response, cytotoxicity control, cell-based, plate reader, cherry-picks, set 2 (AID 504882). The following applies: EBV lymphoblastoid cells (LCL) viability; series mostly up to 19.5 µM.
Turning to `CCOc1ccc(S(=O)(=O)N2CCC(C(=O)NCCc3ccc(S(N)(=O)=O)cc3)CC2)cc1`, the compound was classed as inactive. With `NC(=O)c1ccccc1N/C=C/C(=O)c1cccs1`, the outcome was inactive. To `O=C(N/C(=C/c1ccc(Br)cc1)C(=O)N1CCOCC1)c1ccc(Br)o1` belongs “inactive”; to `O=C(Nc1ncc(Br)s1)C(Cc1ccccc1)n1cccc1` (stereo not given), “inactive”; to `CN(C)CCC(c1ccccc1)c1ccccn1` (stereo not given), “inactive”. To `CCC(C)n1ncn(-c2ccc(N3CCN(c4ccc(OCC5COC(Cn6cncn6)(c6ccc(Cl)cc6Cl)O5)cc4)CC3)cc2)c1=O` (stereo not given) belongs “inactive”. As for `CCn1c(=O)c2c(cnn2C)c2ccccc21`, the entry is “inactive”. Regarding `Cn1cccc1/C=N/n1c(-c2ccc(Cl)cc2Cl)n[nH]c1=S`, the result was inactive.

Take `CC(=C/c1ccccc1)/C=N/n1c(-c2ccncc2)n[nH]c1=S`: the call was inactive. Consider `OC(CCCN1CCCCC1)(c1ccccc1)c1ccccc1`, for which the call was inactive. On to `COc1ccc(N2C(=O)C(Cl)=C(NCc3ccccc3)C2=O)cc1`, for which the result was inactive. To `COC(=O)[C@@]1(C)[C@H]2C(=O)N(Cc3ccccc3)C(=O)[C@H]2[C@H]2CN=C(SCc3ccc(Cl)cc3)N21` belongs “inactive”; to `CC(C)Nc1nnc(SCC(=O)c2c(N)n(Cc3ccccc3)c(=O)n(C)c2=O)s1`, “inactive”.

Take `CCN(C(=O)c1cc(OC)c(OC)c(OC)c1)C1CCCCC1`: the result was inactive. As to `COC(=O)C1=NNC(C(=O)OC)C1c1ccccc1` (stereo not given), the outcome was inactive. Regarding `Cn1c(=O)c2c(ncn2CC(=O)Nc2cc(S(=O)(=O)N3CCCCC3)ccc2O)n(C)c1=O`, the result was inactive. `COCCN1Cc2cccc(C(=O)N3CCN(c4cc(C)ccc4C)CC3)c2C1=O`: the compound was called inactive.

Turning to `O=C(Nc1cc(C(F)(F)F)cc(C(F)(F)F)c1)Nc1cnn(-c2ccc([N+](=O)[O-])cc2)c1C(F)(F)F`, the compound was classed as inactive. As to `CCOCCCn1cnc2c3cc(F)ccc3n(C)c2c1=O`, the compound was called inactive. To `CCOC(=O)CCSc1nc(N2CCOCC2)c2c(c1C#N)CC(C)(C)OC2` belongs “inactive”; to `COc1ccc(-c2cn3nc4c(nc3n2)CCCC4)cc1`, “inactive”. In the case of `COc1cccc(C(=O)OCn2nnc3ccccc3c2=O)c1OC`, the compound was classed as inactive. In the case of `Nc1nc(N)nc(-c2cc(Cl)ccc2Cl)n1`, the compound was called inactive. In the case of `O=C(COc1ccc2ccccc2c1)NCCNC(=O)COc1ccc2ccccc2c1`, the result was inactive.

Consider `O=c1c2cnn(-c3ccccc3)c2nc(-c2cccs2)n1-c1ccc(Br)cc1`, for which the call was inactive. As to `CC1CC(C)CN(S(=O)(=O)c2ccc(NC(=O)CCN3C(=O)C4CC=CCC4C3=O)cc2)C1` (stereo not given), the compound was classed as inactive. With `COc1ccc(S(=O)(=O)NCC(c2cccnc2)N2CCN(c3ccc(F)cc3)CC2)cc1C` (stereo not given), the outcome was inactive.

On to `Cc1nc2ncccn2c1-c1csc(Nc2ccccc2)n1`, for which the compound was classed as inactive. For the compound `CC(=O)c1sc(NC(=O)C2COc3ccccc3O2)nc1C` (stereo not given), the compound was classed as inactive. For the compound `O=C(COC(=O)c1cc2ccccc2cc1O)NCc1ccccc1`, the result was inactive. To `CCNc1nc(CN2CCOCC2)nc2sc3c(c12)CCC3` belongs “inactive”; to `O=c1c(O)c(-c2ccc(O)c(O)c2)oc2cc(O)cc(O)c12`, “inactive”; to `O=C(O)[C@@H]1[C@H]2C[C@H]3c4[nH]c5ccccc5c4CCN3C[C@@H]2CC[C@@H]1O`, “inactive”. Regarding `CC1=NN(C(N)=S)C(=O)C1N=Nc1cccc(C(=O)O)c1` (stereo not given), the compound was called inactive. As for `Cc1ccc(C(=O)Nc2ccc3c(c2)OCCO3)c(Cl)c1`, the call was inactive.

Take `Cc1ccc(C)c(S(=O)(=O)N2CCN(C(=O)c3ccc(C)s3)CC2)c1`: the result was inactive.

With `N#Cc1c(Nc2ccccc2)sc(C(=O)c2ccc(F)cc2)c1N`, the compound was classed as inactive. For the compound `CNC(=S)Nc1ccc2nc(C)c(C)nc2c1`, the outcome was inactive. Consider `Oc1[nH]c2ccccc2c1N=Nc1c(F)c(F)c(Cl)c(F)c1F`, for which the compound was classed as inactive. For `CCn1nnc2cc(C(=O)NCCc3ccccc3F)ccc21`, the result was inactive.

Turning to `O=C(Nc1cccc(C(=O)O)c1)Nc1ccccc1Cl`, the compound was classed as inactive. As for `Cc1ccc(C(=O)Nc2nnc(SCC(=O)N3CCCc4ccccc43)s2)cc1`, the compound was called inactive. For the compound `CCc1ccc(/C=N/NC(=O)c2ccccn2)cc1`, the outcome was inactive. For `CCC(Oc1ccccc1)C(=O)NC1CCSC1=O` (stereo not given), the compound was classed as inactive. For the compound `O=C(O)/C=C/c1ccc2ccccc2n1`, the call was inactive.

With `CN(C)CCN(Cc1ccc(Cl)cc1)c1ccccn1`, the outcome was inactive. To `Cc1ccc(C(=O)Nc2cccc(C(=O)O)c2)cc1S(=O)(=O)N1CCCCC1` belongs “inactive”.

With `CCCCN(c1ccccc1)c1ncnc(N)c1[N+](=O)[O-]`, the compound was called inactive.

As to `O=C(N/N=C/c1cccc(O)c1)c1ccc2c(c1)OCCO2`, the compound was called inactive. For `O=C(NN1C(=O)C2C3C=CC(C4CC34)C2C1=O)c1cccc(Cl)c1` (stereo not given), the outcome was inactive.

For `CC(C)(C)n1nc(-c2ccc(F)cc2)c2c(N)ncnc21`, the outcome was inactive. As for `COc1cc(OC)cc(-c2cc3nc(C)c(CCC(=O)O)c(C)n3n2)c1`, the entry is “inactive”; as for `CN(C)CC(C)(C)CNS(=O)(=O)c1ccc(OC(F)(F)F)cc1`, “inactive”. Turning to `COc1cccc(C2=CC(=O)C[C@H](c3ccc4c(c3)OCO4)C2)c1`, the outcome was inactive.

For `COC(=O)CN(c1ccccc1F)S(=O)(=O)c1ccc(C)cc1`, the compound was classed as inactive. To `CCCCCCNC(=O)O[C@]12C[C@@H](C(=O)OC)[C@@H](C(=O)OC)C[C@@]1(O)CN(S(=O)(=O)c1ccc(C)cc1)C2` belongs “inactive”. Consider `CN(CCNC(=O)C1CCN(S(=O)(=O)N2CCOCC2)CC1)CCc1ccccc1`, for which the compound was called inactive.

With `O=c1c2cnn(-c3ccccc3)c2nc(-c2cccs2)n1-c1ccc(Cl)cc1`, the outcome was inactive. As for `NNC(=O)c1cccc(COc2ccc3c(c2)CCC3)c1`, the outcome was inactive. For `S=c1[nH]nc(C2CCCCC2)n1/N=C/c1ccncc1`, the outcome was inactive.

`N#CC1=C(N)C(C#N)(C#N)C(c2cccnc2)C2CC(c3ccccc3)CC=C12` (stereo not given): the result was inactive. Regarding `COc1cc(CC(=O)N(c2ccccc2)c2nc(C)cs2)cc(OC)c1OC`, the compound was classed as inactive.

Regarding `O=C(CN1C(=O)c2ccccc2S1(=O)=O)Nc1ncc(Cl)cc1Cl`, the outcome was inactive. Turning to `Cc1ccc(-n2c(=O)c3c(c4cc(C)ccc4n3C)n(CC(=O)NCC3CCCO3)c2=O)cc1` (stereo not given), the result was inactive. To `COc1ccc(C)cc1S(=O)(=O)N(CC(=O)Nc1cc([N+](=O)[O-])ccc1C)c1ccc(C)c(C)c1` belongs “inactive”; to `O=C(c1sc2cc([N+](=O)[O-])ccc2c1Cl)N1CCOCC1`, “inactive”. Regarding `Cc1cc(N=Cc2c(O)ccc3cc(Br)ccc23)no1`, the compound was called inactive. `Cc1cc(=O)[nH]c(N/N=C/c2ccc(C)o2)n1`: the compound was classed as inactive. Take `CC(=O)Nc1cccc(-c2cnc(N)c(C(=O)c3cccnc3)n2)c1`: the result was inactive.

Consider `O=C(O)c1cc(=O)c2c(OCC(O)COc3cccc4oc(C(=O)O)cc(=O)c34)cccc2o1`, for which the call was inactive.

For the compound `Cn1cc(SCC(=O)NCC2CCCO2)c2ccccc21` (stereo not given), the outcome was inactive. For `Cc1ccc(-n2c(C)c([N+](=O)[O-])c3ccc(O)c(CN(C)C)c32)cc1`, the compound was called inactive.

Consider `NC1=NC(=O)NC1(c1ccccc1)c1ccccc1`, for which the call was inactive. On to `Cn1nc(-c2ccc(N3CCOCC3)c(NS(=O)(=O)c3ccccc3)c2)c2ccccc2c1=O`, for which the result was inactive. Regarding `COc1ccccc1N1CCN(C(=O)CCC(=O)N2CCN(c3ccc(F)cc3)CC2)CC1`, the compound was classed as inactive.

Take `COc1ccc(/C=C/C(=O)OCC(=O)NCc2ccco2)cc1OC`: the compound was called inactive.

`CCOc1ccc(C(=O)NC(=S)N(Cc2ccccc2)Cc2ccccc2)cc1`: the call was inactive. In the case of `COc1ccc2cc(-c3cc(C(=O)OCC(=O)NC4CCS(=O)(=O)C4)c4ccccc4n3)ccc2c1` (stereo not given), the outcome was inactive. For the compound `O=C(CCCOc1ccccc1)N1CCN(c2ccccc2)CC1`, the outcome was inactive.

For `CCn1c(CCNC(=O)c2ccc(OC)cc2)nnc1SCc1ccc(Cl)cc1Cl`, the compound was classed as inactive.

With `CC1S/C(=C(\C#N)C(=O)NCc2ccco2)N(Cc2ccco2)C1=O` (stereo not given), the result was inactive. As for `Cc1onc(-c2c(Cl)cccc2Cl)c1C(=O)N[C@@H]1C(=O)N2[C@@H]1SC(C)(C)[C@@H]2C(=O)O`, the entry is “inactive”. For `Cc1cc(C)nc(SCC(=O)OCN2C(=O)c3ccccc3C2=O)n1`, the compound was classed as inactive. Take `Nc1ccccc1SC1CC(=O)N(c2ccccc2Cl)C1=O` (stereo not given): the compound was called inactive. On to `Cc1ccccc1C(=O)N1CCN(c2ccc(NC(=O)c3ccco3)cc2Cl)CC1`, for which the compound was classed as inactive. On to `CCOc1ccccc1NC(=O)Cn1c(=O)sc2ccccc21`, for which the outcome was inactive. Turning to `COc1ccc(C(Nc2ccccn2)c2oc(CO)cc(=O)c2O)cc1` (stereo not given), the call was inactive. With `CC(=O)c1ccc(NC(=O)c2noc3c2CCC3)cc1`, the outcome was inactive. As for `O=c1nc(N/N=C/C=C/c2ccccc2)cn[nH]1`, the entry is “inactive”. With `Cc1ccc(S(=O)(=O)NC(CC(C)C)C(=O)NCC(c2ccco2)N2CCCCC2)cc1` (stereo not given), the outcome was inactive.

For `COc1ccc(S(=O)(=O)NC(CC(=O)NCc2ccco2)C(C)C)cc1` (stereo not given), the outcome was inactive. Take `Cc1nnc(SCC(=O)N2CCC(c3noc4ccc(F)cc34)CC2)s1`: the outcome was inactive. With `CCC(=O)NC(=S)Nc1ccccc1C(F)(F)F`, the call was inactive. Consider `COc1ccc(NC(=O)C[C@H]2C(=O)N(CCc3ccccc3)C[C@@H]2c2ccc(OC)cc2)cc1`, for which the compound was classed as inactive.

`CC(C)c1cc(NC(=O)c2ccccc2)cc(C(C)C)c1O`: the compound was classed as inactive. In the case of `O=C1OCC2=C1C(c1ccc3c(c1)OCO3)c1cc3c(cc1O2)OCO3` (stereo not given), the call was inactive. For `CCCCCC(=O)NC(=S)Nc1ccc(Br)cc1C`, the compound was called inactive. To `Cc1cc(C(=O)CN2C(=O)c3ccccc3C2=O)c(C)n1Cc1cccs1` belongs “inactive”; to `COc1ccc(C(=O)N(CN2CCCC2=O)c2cc(C)on2)cc1OC`, “inactive”; to `Cn1c(=O)[nH]c(=O)c2c1nc(CN1CCOCC1)n2CCCc1ccccc1`, “inactive”. As for `Cc1c(NC(=O)c2cc(-c3cccs3)nc3ccccc23)c(=O)n(-c2ccccc2)n1C`, the entry is “inactive”. Consider `CN(C1CCCCC1)S(=O)(=O)c1ccc(C(=O)N2CCN(c3nc4ccccc4s3)CC2)cc1`, for which the call was inactive. On to `O=C(CN1C(=O)CCOc2ccccc21)Nc1ccc(Cl)c(S(=O)(=O)N2CCOCC2)c1`, for which the call was inactive. Turning to `Cc1cccc(CNc2ncnc3ccc(-c4ccoc4)cc23)c1`, the outcome was inactive. As for `COc1cc(-c2nc(C(=O)NCC3CCCO3)cc3c2[nH]c2ccccc23)cc(OC)c1OC` (stereo not given), the call was inactive.

The values are drawn from PubChem BioAssay AID504882 (Broad Institute, 2011).
